# S1P1 ag: activates the human S1P1 receptor. activation, % at 4.5 µM. Sphingosine 1-phosphate receptor 1 (Homo sapiens), P21453. S1P1 agonist cell-based reporter assay. hit rate 1.5% among 16,000; in the data active = activation above about 80%
# KOR antag MB: antagonists of human kappa opioid receptor OPRK1, Maybridge library; OPRK1 cells, antagonist mode, fluorescence readout; inhibition, % at 9 µM; hit rate 0.4% among 16,000; in the data active = inhibition above about 50%
# TLR4 MyD88 blk: inhibitors of human TLR4-MyD88 binding | Toll-like receptor 4 (Homo sapiens), O00206 | Cell-based TLR4-MyD88 binding inhibition assay | inhibition, % at 10 µM | hit rate 0.06% among 16,000 | AID 811, 2007; in the data active = inhibition above about 45%
# Target sequence (O00206 whole entry, looked up): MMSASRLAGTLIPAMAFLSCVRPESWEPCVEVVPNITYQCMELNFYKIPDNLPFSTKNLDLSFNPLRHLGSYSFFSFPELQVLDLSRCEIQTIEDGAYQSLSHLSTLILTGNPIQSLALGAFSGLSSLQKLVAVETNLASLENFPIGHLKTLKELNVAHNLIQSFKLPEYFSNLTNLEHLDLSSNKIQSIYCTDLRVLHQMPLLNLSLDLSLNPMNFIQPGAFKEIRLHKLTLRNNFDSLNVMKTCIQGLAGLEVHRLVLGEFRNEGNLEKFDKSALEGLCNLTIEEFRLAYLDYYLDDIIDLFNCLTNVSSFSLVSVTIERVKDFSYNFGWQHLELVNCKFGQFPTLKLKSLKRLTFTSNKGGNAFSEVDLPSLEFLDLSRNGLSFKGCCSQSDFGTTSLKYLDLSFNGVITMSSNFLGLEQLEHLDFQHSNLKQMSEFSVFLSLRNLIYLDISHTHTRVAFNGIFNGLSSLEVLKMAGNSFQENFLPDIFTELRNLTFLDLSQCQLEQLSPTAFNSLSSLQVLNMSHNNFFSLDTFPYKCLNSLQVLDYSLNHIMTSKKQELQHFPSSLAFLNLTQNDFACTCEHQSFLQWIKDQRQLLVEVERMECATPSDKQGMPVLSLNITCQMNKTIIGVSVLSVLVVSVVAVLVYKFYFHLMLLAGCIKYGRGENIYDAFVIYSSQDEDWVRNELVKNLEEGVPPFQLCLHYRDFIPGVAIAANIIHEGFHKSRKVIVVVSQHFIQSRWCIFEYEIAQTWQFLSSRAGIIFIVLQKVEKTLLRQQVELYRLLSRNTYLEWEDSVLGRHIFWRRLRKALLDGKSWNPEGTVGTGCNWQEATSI
# rat GALR2 ag: agonists of rat galanin receptor 2 (GALR2); Galanin receptor type 2 (Rattus norvegicus), O08726; cell-based GALR2 agonist screen; activation, % at 10 µM; hit rate 0.5% among 16,000; in the data active = activation above about 15%
# PME-1 Maybr inh: inhibitors of human PME-1 in Maybridge library; Protein phosphatase methylesterase 1 (Homo sapiens), Q9Y570; recombinant PME-1, FP-Rh probe fluorescence polarization; inhibition, % at 9 µM; hit rate 0.5% among 16,000; AID 2291, 2010; in the data active = inhibition above about 30%
# NOTCH ag: agonists of NOTCH signaling; NOTCH signaling luciferase reporter cells, luminescence; activation, % at 2.5 µM; hit rate 0.4% among 15,000; in the data active = activation above about 2.2%
# * = called active by the depositor; · = not tested or not shown. An excerpt weighted towards active compounds, which were near 3.2% of everything screened.
SMILES,S1P1 ag,KOR antag MB,TLR4 MyD88 blk,rat GALR2 ag,PME-1 Maybr inh,NOTCH ag
COC(=O)c1c(N)[nH]c2cc(C(F)(F)F)ccc12,18,8,14,-4,20,-1
CSc1nc(N)nc(-c2cccs2)c1C#N,-12,-16,21,-4,-6,-1
COc1ccc(NC(=S)NC(C)(C)C)c([N+](=O)[O-])c1,90*,-11,17,-1,0,-1
CNC(=S)NNC(=O)Cc1ccsc1,5,3,4,-3,0,1
O=C(Nc1ccccn1)c1cc(-c2ccccc2)c(C(F)(F)F)s1,87*,7,-6,-10,-44,0
C[n+]1cccc(-c2n[nH]c(-c3ccccc3)n2)c1,110*,8,8,-7,1,·
CN1CCN(S(=O)(=O)c2ccc(-c3cc(C(F)(F)F)on3)s2)CC1,-12,-2,-1,-9,1,0
O=[N+]([O-])c1c(NCc2ccco2)ncnc1NCc1ccco1,-1,1,-6,-5,2,·
CCOC(=O)Cc1c(C(=O)OCC)[nH]c(C)c1C(=O)OCc1ccccc1,-10,15,1,-6,7,5.8*
N#C/C(=C\c1ccc(Cl)c(Cl)c1)c1ccc(NC(N)=O)cc1,-48,-201,-196,135*,-4,0
CNc1ncnc(N2CCCCC2)c1[N+](=O)[O-],-8,-1,1,-9,-2,·
O=S(=O)(c1cc(Cl)ccc1Cl)N1CCOCC1,-12,-4,-4,-2,6,1
CC(=O)N1CCC(C(=O)O/N=C(\N)c2ccc(Cl)cc2)CC1,17,126*,11,-3,4,0
Cc1ccc(-c2csc3ncnc(NCc4ccco4)c23)cc1,87*,-4,8,-7,2,0
O=C(/C=C/c1cc(-c2ccccc2)c(C(F)(F)F)s1)c1cccs1,100*,63*,-34,2,-22,·
Cc1noc(C)c1C(=O)NNC(=O)c1ccc[nH]1,-3,-20,-4,-4,8,-1
COC(=O)c1sc(C(F)(F)F)c(-c2ccccc2)c1N,98*,-5,·,-5,-1,0
O=c1c2c(-c3ccc([N+](=O)[O-])cc3)onc2n(-c2ccccc2)c(=O)n1-c1ccccc1,123*,-17,4,-8,1,-1
CSc1ccccc1N=C(N)N=C(N)N,-13,-2,1,-8,-1,-1
CC(C)n1cc(-c2nc(C(=O)NNC(=O)C(C)(C)C)cs2)c(=O)n(Cc2ccccc2)c1=O,-4,-5,-1,-2,7,0
Cn1c(=O)c2cc3cc(Cl)ccc3nc2c2c(=O)n(-c3ccccc3)c(=O)n(-c3ccccc3)c21,-72,70*,1,-2,-17,-1
N/C(=N\OC(=O)c1ccc(OCC(F)(F)F)nc1)c1cccc(Cl)c1,95*,5,-8,-6,1,-1
Cc1cc(NC(=O)c2cc(-c3ccccc3)c(C(F)(F)F)s2)on1,-5,4,-7,-4,-2,0
CCOC(=O)c1c(NC(=O)c2ccc([N+](=O)[O-])o2)nc(SC)n1Cc1cccs1,87*,-10,-5,-6,3,-1
O=C1CSCC(=O)N1c1csc(C(F)(F)F)c1-c1ccccc1,100*,17,1,-5,1,0
SMILES,S1P1 ag,KOR antag MB,TLR4 MyD88 blk,rat GALR2 ag,PME-1 Maybr inh,NOTCH ag
COC(=O)c1sccc1N/N=C1\C(=O)c2ccccc2N(C)S1(=O)=O,-6,3,3,-7,-2,-1
CC(NS(=O)(=O)c1ccc(Oc2c(Cl)cccc2[N+](=O)[O-])cc1)c1ccccc1 (centres undefined),19,-4,·,-7,17,0
O=C(O)CCc1ccc(OCc2ccccc2)cc1,-1,2,-6,-5,-4,0
CC(C)(C)C(C)(C#N)Nc1ccc(Cl)cc1 (centres undefined),-6,2,8,45*,3,1
CC(=O)N1CCC(NC(=O)Oc2ccc(Cl)cc2)CC1,0,4,3,-7,1,0
Cc1nnc(SCC(=O)Nc2ccc(Br)cc2)s1,-29,1,12,1,6,0
Cc1onc(-c2c(F)cccc2Cl)c1C(=O)Oc1ccccc1,95*,2,-7,-12,1,1
Cc1onc(-c2ccccc2)c1NC(=O)Nc1ccc(-n2ccc(C(F)(F)F)n2)cc1,98*,8,3,-7,-38,-1
Cc1ccc2[nH]cc(-c3nnnn3-c3ccc(Cl)cc3)c2c1,0,-26,-6,-11,11,-1
COc1ccc(C(=O)Nc2nc(-c3ccc(C)c(Cl)c3)c(C)s2)cc1,10,-5,2,17*,5,0
O=S(=O)(c1ccccc1)N1CCN(c2ncnc3sccc23)CC1,92*,-10,-7,-11,17,-1
N/C(=N\NC(=O)c1cccc(C(F)(F)F)c1)c1cnccn1,-8,22,2,-4,-4,0
O=C(O)/C=C/C(=O)NNC(=O)c1ccccc1[N+](=O)[O-],-4,-11,7,-6,3,·
N#Cc1cnc(Oc2ccc(Cl)cc2)nc1N,-8,15,-1,21*,0,0
O=S(=O)(NCc1ccccc1)c1cc(Br)c(Br)s1,0,10,5,-2,74*,0
O=C(Nc1ccc(N2CCOCC2)cc1Cl)C1CCN(C(=O)OCc2ccccc2)CC1,101*,8,3,-8,1,0
O=C(Nc1ccc(-c2cn3c(n2)SCC3)cc1)c1cccnc1Oc1ccccc1,-31,-5,-2,-1,-1,0
O=C(Nc1ccccc1)Nc1ccc(-n2ccc(C(F)(F)F)n2)cc1,69,18,-1,-9,-5,-1
CN(NC=C(C#N)C#N)c1ccccc1[N+](=O)[O-],-5,0,2,-1,6,0
CCOC(=O)c1ccc(Oc2ccc(Cl)cc2Cl)c([N+](=O)[O-])c1,94*,-12,0,-4,-3,-1
C/C(=N\N=C(/C)c1cccc([N+](=O)[O-])c1)c1cccc([N+](=O)[O-])c1,-5,24,2,6,-5,-1
N/C(=N\OC(=O)c1cccc(C(F)(F)F)n1)c1cccc(C(F)(F)F)c1,91*,5,4,-4,1,0
COc1ccc(Oc2ccc(C(F)(F)F)cc2NS(=O)(=O)c2cccc3nonc23)cc1,-19,8,8,-4,3,-1
COC(=N)c1nccnc1SCc1ccc(F)cc1,-9,-12,1,-8,2,0
COC(=O)c1ccc([N+](=O)[O-])c(Oc2ccc(Cl)cc2Cl)c1,71,-11,-5,-9,1,0
O=C(OC1OCCOC1OC(=O)c1ccc([N+](=O)[O-])cc1)c1ccc([N+](=O)[O-])cc1 (centres undefined),-1,-19,0,-6,3,0

# Screening data deposited in PubChem BioAssay by The Scripps Research Institute Molecular Screening Center.
